We go through 13 molecules from PubChem BioAssay.

A short description of test [1]: growth inhibition of DIPG cells – cell-based, MIPE4.0 library, CellTiter-Glo luminescence, qHTS (AID 1347066; cut-off not given, nearly all actives have AC50 up to about 30 µM;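 further: cells exposed to compound for 48 hours before readout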). The conditions noted are these: SU-DIPG-VI viability, CellTiter-Glo ATP luminescence. (Cellular ATP, detected with luciferase, serves as a proxy for viable cell number.)
Test [2] can be described thus: growth inhibition of DIPG cells – cell-based, MIPE5.0 library, qHTS (AID 1347068; cut-off not given, nearly all actives have IC50 up to about 30 µM). The following applies: SU-DIPG-XXV viability. A general note: In qHTS, concentration-response curves come from the screen itself.
The nature of test [3]: viability loss with induced miR-34 in A549 – imaging, A549 dox-inducible miR-34, nuclei and caspase counts, primary screen (AID 1347080;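 active means compounds whose cell count with miR-34 switched on is under 0.7 times the count with it off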). The following applies: A549 miR-34 inducible, Hoechst nuclei count, 48 h.
Test [4] can be described thus: MELAS cybrid and Rieske KO viability enhancers – cell-based, MELAS cybrids, Rieske KO mouse fibroblasts, CellTiter-Glo, primary screen (AID 1508586).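 Further: z relative to plate mean and SD of compound and empty wells.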 The conditions noted are these: low glucose.
Test [5] is described as follows: chitosan synthesis blockers in C. neoformans – flow cytometry, Cibacron Brilliant Red staining (AID 1347148; call rule not given here;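 further: compound exposure lasted three days at 37 degrees C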). The conditions noted are these: Cryptococcus neoformans chitosan, stronger effect = lower value; at 10 µM unless noted.
The nature of test [6]: blockers of cellular phospholipid synthesis – cell-based, LOPAC library, screen 4, primary screen (AID 1347384; call rule not given here). The conditions noted are these: animal cells, phospholipid biosynthesis inhibition screen; at 10 µM.
[7] abbreviates: stronger effect = lower value, cell number ratio, induced over uninduced.
[8] abbreviates: measured here: relative caspase fold change +Dox/-Dox.
The mark [9] stands for this setting: measured here: total cells with miR-34 induction, stronger effect = lower value.
The mark [10] stands for this setting: measured here: total cells without miR-34 induction.
Where [11] appears, read: MELAS cybrid survival, CellTiter-Glo 48 h, stronger effect = higher value.
The mark [12] stands for this setting: Rieske KO mouse fibroblast survival, CellTiter-Glo 72 h.

Several values for one entry are separate records, joined by “and”; a condition that tells them apart may be missing. Identical values can stand only once. Results filed as inconclusive are left out. Activity calls are given as the source filed them.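 How the source made its calls, unless noted: active means mean z-score across replicates of 1.96 or higher in either the MELAS or the Rieske mutant cell line; inactive means the rest.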

Take `CC(=O)Nc1ccc(O)cc1`: the molecule was classed as inactive in test [1] and in test [2]. Also, the fold change in test [3] (setting [7]) was 0.829 (inactive) and 0.996 (inactive) and 0.866 (inactive); in test [3] (setting [8]), 0.925 and 0.621 and 1.43. The cell count in test [3] (setting [9]) was 8180 and 9760 and 10200; in test [3] (setting [10]) it was 9870 and 9800 and 11800. The z-score is 0.35 (inactive) in test [4] (setting [11]) and -0.0609 in test [4] (setting [12]).

Take `CCn1cc(C(=O)O)c(=O)c2cc(F)c(N3CCNCC3)nc21`: the result in test [1] was inactive. In addition, the fold change in test [3] (setting [7]) was 0.955 (inactive) and 0.936 (inactive) and 0.839 (inactive); in test [3] (setting [8]), 0.759 and 2.37 and 1.38. Moreover, the cell count in test [3] (setting [9]) was 8750 and 11500 and 9060; in test [3] (setting [10]), 9160 and 12300 and 10800. In addition, the z-score in test [4] (setting [11]) is -0.278 (inactive) and 0.526 (inactive) and -0.113 (inactive); in test [4] (setting [12]) it was 0.647 and 0.794 and 0.23.

Regarding `Nc1ccc(S(=O)(=O)Nc2ccccn2)cc1`, the call in test [1] was inactive. Moreover, the fold change was 0.875 (inactive) and 0.859 (inactive) in test [3] (setting [7]); 1.07 and 2.95 in test [3] (setting [8]). Also, the cell count was 9140 and 10900 in test [3] (setting [9]); 10400 and 12600 in test [3] (setting [10]). For the same molecule, the z-score in test [4] (setting [11]) is -0.349 (inactive); in test [4] (setting [12]) it was 0.469.

Consider `O=c1c(-c2ccc(O)cc2)coc2cc(O)cc(O)c12`, for which the molecule was called inactive in test [1] and in test [6]. The fold fluorescence in test [5] is 4.75 [at 185 µM] (inactive). Moreover, the z-score is -0.427 (inactive) in test [4] (setting [11]) and 0.508 in test [4] (setting [12]).

On to `CC(=O)Oc1ccccc1C(=O)Nc1ncc([N+](=O)[O-])s1`, for which the AC50 (as a rule, the concentration giving half of the maximal activity seen) in test [1] is 9.59 µM (active). Besides, in test [2], the outcome was inactive. In addition, the fold change is 1.08 (inactive) and 0.866 (inactive) in test [3] (setting [7]); 1.12 and 1.29 in test [3] (setting [8]). Also, the cell count was 2500 and 6120 in test [3] (setting [9]); 2310 and 7070 in test [3] (setting [10]). In addition, the z-score in test [4] (setting [11]) is -0.496 (inactive) and -0.13 (inactive); in test [4] (setting [12]) it was -2.39 and 0.602.

Consider `Cc1onc(-c2ccccc2Cl)c1C(=O)N[C@@H]1C(=O)N2[C@@H]1SC(C)(C)[C@@H]2C(=O)O`, for which the molecule was called inactive in test [1]. Also, the fold change was 0.913 (inactive) and 0.866 (inactive) in test [3] (setting [7]); 1.38 and 0.839 in test [3] (setting [8]). The cell count was 8800 and 10900 in test [3] (setting [9]); 9640 and 12500 in test [3] (setting [10]). Also, the z-score in test [4] (setting [11]) was 1.06 (inactive); in test [4] (setting [12]) it was 0.283.

Take `C[C@](N)(Cc1ccc(O)c(O)c1)C(=O)O`: the result in test [1], in test [2] and in test [6] was inactive. For the same molecule, the z-score in test [4] (setting [11]) was -1.52 (inactive) and -0.0357 (inactive); in test [4] (setting [12]), -0.276 and -0.892.

Regarding `CCOC(=O)C1=C[C@]2(CC)CCCN3CCc4c(n1c1ccccc41)[C@@H]32`, in test [1], the AC50 was 26.4 µM (active). In test [5], the fold fluorescence was 12.8 [at 142.7 µM] (inactive). The outcome in test [6] was inactive. Moreover, the z-score in test [4] (setting [11]) is 0.416 (inactive) and 0.251 (inactive); in test [4] (setting [12]), 0.313 and -0.628.

On to `COC(=O)C1=C(C)NC(C)=C(C(=O)OC(C)C)C1c1cccc2nonc12` (stereo not drawn), for which the result in test [1] was inactive. Further, in test [3] (setting [9]), the cell count was 7780 and 7900 and 7270. The z-score is -0.382 (inactive) and 0.324 (inactive) in test [4] (setting [11]); 1.22 and 0.935 in test [4] (setting [12]).

`Cc1oncc1C(=O)Nc1ccc(C(F)(F)F)cc1`: the molecule was classed as inactive in test [1], in test [2] and in test [6]. For the same molecule, the z-score in test [4] (setting [11]) was -0.557 (inactive) and -0.339 (inactive) and -0.166 (inactive); in test [4] (setting [12]), 0.617 and 0.893 and 0.301.

As for `O=c1[nH]cnc2c1ncn2[C@H]1CC[C@@H](CO)O1`, the molecule was classed as inactive in test [1]. For the same molecule, the fold change is 0.88 (inactive) and 0.877 (inactive) in test [3] (setting [7]); 1.12 and 1.04 in test [3] (setting [8]). For the same molecule, the cell count in test [3] (setting [9]) was 8250 and 10000; in test [3] (setting [10]) it was 9380 and 11400. The z-score in test [4] (setting [11]) is -0.8 (inactive) and -0.278 (inactive); in test [4] (setting [12]), -0.19 and -0.4.

With `Nc1ccn([C@H]2CC[C@@H](CO)O2)c(=O)n1`, the molecule was classed as inactive in test [1] and in test [6]. Further, the fold change was 1 (inactive) and 0.95 (inactive) and 0.852 (inactive) in test [3] (setting [7]); 0.845 and 0.908 and 1.17 in test [3] (setting [8]). Also, the cell count is 9380 and 8950 and 8540 in test [3] (setting [9]); 9340 and 9420 and 10000 in test [3] (setting [10]). In addition, the z-score is -0.041 (inactive) and 0.441 (inactive) in test [4] (setting [11]); -0.157 and -0.525 in test [4] (setting [12]).

Turning to `COc1cc([C@H]2Oc3cc([C@H]4Oc5cc(O)cc(O)c5C(=O)[C@@H]4O)ccc3O[C@@H]2CO)ccc1O`, the molecule was called inactive in test [1] and in test [2].
